# Screening data from PubChem BioAssay.
# mIDH1 inhibitor = qHTS for Inhibitors of mutant isocitrate dehydrogenase 1 (IDH1): qHTS | Potency, µM (series often up to 76.6 µM), inactives show at the highest dose activity change, negative = inhibition, actives largely listed as inhibitors | Isocitrate dehydrogenase [NADP] cytoplasmic (Homo sapiens), O75874 | AID 602179, 2012 | IDH1-R132H enzyme, NADPH consumption, diaphorase/resazurin fluorescence | 390,000 tested, 0.093% active; further: on the % scale 0 is the no-effect control and ±100 the full control effect; nearly all actives have a fitted effect of over 65% in size
#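 IDH1-R132H (0.5 ug/mL) preincubated 30 min with compound, then NADPH (0.016 mM) and alpha-KG (2 mM) added; 80 min at RT, pH 7.5. Remaining NADPH coupled via diaphorase/resazurin to fluorescence (540/590 nm); concentration-response curves normalized to no-enzyme control.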
# TrxR1 inh = qHTS Assay for Inhibitors of Mammalian Selenoprotein Thioredoxin Reductase 1 (TrxR1): qHTS | Thioredoxin reductase 1, cytoplasmic (Rattus norvegicus), O89049 | recombinant rTrxR1, NADPH fluorescence consumption, selenite substrate | Potency, µM (top dose mostly 114 µM), without a hit: top-dose activity change, negative = inhibition, hits mostly inhibitors | 390,000 tested, 1% active; further: on the % scale 0 is the no-effect control and ±100 the full control effect; nearly all actives have a fitted effect of over 65% in size
# Target sequence (O89049 whole entry, looked up): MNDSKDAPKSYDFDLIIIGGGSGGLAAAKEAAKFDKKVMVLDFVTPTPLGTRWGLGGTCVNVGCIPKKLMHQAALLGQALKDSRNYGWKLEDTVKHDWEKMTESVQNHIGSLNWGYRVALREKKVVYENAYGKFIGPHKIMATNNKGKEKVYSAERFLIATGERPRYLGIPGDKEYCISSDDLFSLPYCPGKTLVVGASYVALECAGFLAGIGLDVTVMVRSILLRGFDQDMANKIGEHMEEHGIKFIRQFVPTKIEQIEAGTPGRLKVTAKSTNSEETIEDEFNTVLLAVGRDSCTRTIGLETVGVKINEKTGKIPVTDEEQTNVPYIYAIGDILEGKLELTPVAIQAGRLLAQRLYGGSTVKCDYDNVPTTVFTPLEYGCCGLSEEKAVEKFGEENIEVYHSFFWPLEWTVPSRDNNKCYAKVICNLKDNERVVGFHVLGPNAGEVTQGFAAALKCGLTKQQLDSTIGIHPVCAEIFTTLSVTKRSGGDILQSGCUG
#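 Rat TrxR1 (90 nM in the dispensed reagent) was pre-reduced with 400 uM NADPH for 5 min at room temperature, then incubated with compound for 15 min. After 400 uM selenite was added, NADPH fluorescence (Ex 340/Em 450 nm) was followed for 8 min.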
# A549 tox-1 = Nrf2 qHTS screen for inhibitors: counterscreen for cytotoxicity. A549 ARE-Fluc cells, CellTiter-Fluor viability, 18-24 h. Potency, µM (series often up to 46 µM), for inactives: top-dose activity change, negative = cytotoxicity, actives largely listed as inhibitors. 390,000 tested, 0.16% active. AID 504648, 2011; further: on the % scale 0 is the no-effect control and ±100 the full control effect
#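 Cytotoxicity counterscreen: CellTiter-Fluor fluorescence was measured in A549 ARE_Fluc cells after 18-24 h of compound exposure in a concentration series. The subsequent BugLite luminescent read reports ARE-luciferase activity.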
# Nrf2 inh = Nrf2 qHTS screen for inhibitors. A549 ARE-Fluc reporter, luciferase luminescence, 18-24 h. Potency, µM (doses to about 46 µM), for inactives: at the top dose activity change, negative = inhibition, usual class: inhibitors. 360,000 tested, 2.1% active. AID 504444, 2011; further: on the % scale 0 is the no-effect control and ±100 the full control effect; nearly all actives have a fitted effect of over 60% in size
#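 Concentration-response testing used A549 ARE_Fluc cells at 5000 cells/well. Following an 18-24 h compound incubation, viability was read by fluorescence (Ex 405/Em 525) and luciferase output by luminescence.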
# Mito fusion yeast = qHTS Assay for Small Molecule Inhibitors of Mitochondrial Division or Activators of Mitochondrial Fusion; Potency, µM (titrated, usually from 46.1 µM), for the others: at the top dose growth rescue (activation), usual class: activators; 320,000 tested, 0.23% active; AID 485298, 2010; S. cerevisiae fusion-defective mutant growth rescue, CellTiterGlo 48 h; further: % of control where 0% means no effect; nearly all actives have a fitted effect of over 45% in size
#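 Temperature-sensitive fusion-defective S. cerevisiae (e.g. fzo1-1, mgm1-5) were grown with compound in YPEG medium (3% ethanol, 3% glycerol) for 48 hours at 37C. Growth rescue was measured as viability by CellTiterGlo luminescence after 10 minutes at ambient.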
# TrxR1 substrate = qHTS Assay for Substrates of Mammalian Selenoprotein Thioredoxin Reductase 1 (TrxR1): qHTS; Thioredoxin reductase 1, cytoplasmic (Rattus norvegicus), O89049; AID 588456, 2011; 390,000 tested, 0.01% active; purified TrxR1 substrate turnover, NADPH consumption readout; Potency, µM (titrated, usually from 114 µM), inactives show at the highest dose activity change, negative = substrate turnover; further: on the % scale 0 is the no-effect control and ±100 the full control effect; nearly all actives have a fitted effect of over 50% in size
#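 Rat TrxR1, dispensed at 90 nM, was prereduced with 400 uM NADPH (final) for 5 min at ~22 deg C, then incubated with compound 15 min before 400 uM selenite. A first-read NADPH fluorescence drop versus no-compound background flagged substrates.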
# FLuc enzyme inh = Nrf2 qHTS screen for inhibitors: Purified Fluc Biochemical Counterscreen for Hit Validation; Potency, µM (doses to about 57.5 µM), without a hit: top-dose activity change, negative = inhibition, hits mostly inhibitors; AID 720522, 2013; 1,400 tested, 4% active; shares compounds with Nrf2 inh; purified firefly luciferase, luminescence inhibition; further: on the % scale 0 is the no-effect control and ±100 the full control effect; nearly all actives have a fitted effect of over 65% in size
# A549 tox-2 = Nrf2 qHTS screen for inhibitors: A549 ARE-Fluc Cytotoxicity Counterscreen for Hit Validation; shares compounds with Nrf2 inh; Potency, µM (titrated, usually from 46.1 µM), for inactives: top-dose activity change, negative = cytotoxicity, most hits filed as inhibitors; AID 720523, 2013; A549 ARE-Fluc cells, cytotoxicity counterscreen; 1,400 tested, 2% active;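 further: cells exposed to compounds for 18 to 24 hours; on the % scale 0 is the no-effect control and ±100 the full control effect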
# Nrf2 ARE inh = Nrf2 qHTS screen for inhibitors: Nrf2 A549 ARE-Fluc Confirmation Assay for Hit Validation; shares compounds with Nrf2 inh; A549 ARE-firefly luciferase reporter, luminescence; Potency, µM (titrated, usually from 46.1 µM), without a hit: at the highest dose activity change, negative = inhibition, most hits filed as inhibitors; 1,400 tested, 74% active; AID 720524, 2013; further: on the % scale 0 is the no-effect control and ±100 the full control effect; nearly all actives have a fitted effect of over 65% in size
# Numbers without * were called inactive; ? = inconclusive; · = not tested or not shown; [ ] = another dose, or the depositor's remark. Compounds with a hit are over-represented: about 3.1% of the library has one in this group of screens. The call rests on the fitted dose curve; in most records, active means well fitted curve in the direction sought with a large enough effect; inconclusive means small, poorly fitted or top-dose-only effect, or another doubt; inactive means no such curve, though single readings can be large; an effect the other way counts as inactive or inconclusive. Potency means the concentration at half of the fitted maximal effect.
SMILES,mIDH1 inhibitor,TrxR1 inh,A549 tox-1,Nrf2 inh,Mito fusion yeast,TrxR1 substrate,FLuc enzyme inh,A549 tox-2,Nrf2 ARE inh
CC(=O)OC1CC[C@]2(C#N)[C@H]3CC[C@]4(C)[C@H](C5C=CC(=O)O5)CCC4(O)C3CCC2(O)C1 (some centres not stated),12%,24%,-15%,5.2µM*,8%,2%,-2%,?,6.5µM*
CCC(=NC(C)c1ccccc1)c1c(O)n(C)c(=O)n(C)c1=O (configuration not stated),-2%,5%,-16%,5.8µM*,0%,-7%,2%,-8%,7.3µM*
CCc1ccc(-n2c(SC(CC)C(=O)N(CC)CC)nc3n[nH]c(C)c3c2=N)cc1 (configuration not stated),?,19%[57.1 µM],-10%,·,·,3%[57.1 µM],·,·,·
Cc1cc(NC(=O)c2cc(-c3cccc(Cl)c3)on2)nn1Cc1ccc(Cl)cc1,-5%,-8%,-3%,2.6µM*,·,7%,-2%,-14%,21µM*
CCN(CC)C(=O)c1c(C)[nH]c(=S)c(C#N)c1-c1ccco1,-5%,?,0%,7%,-18%,2%[57.1 µM],·,·,·
O=C1/C(=C/c2ccc(N(CCCl)CCCl)cc2)Cc2ccccc21,·,2%,·,·,·,-1%,·,·,·
CC12CC(=O)C3C(CCC4CC(=O)C=CC43C)C1CCC2=O (configuration not stated),-7%,5%,-12%,3.3µM*,·,4%,2%,-15%,2.6µM*
CCCCc1nc2ccccc2c(=O)n1-c1cccc(OC)c1,0%,-2%,-15%,-26%,·,-3%,·,·,·
C=C(C)CSc1nnc([C@@H](N)Cc2c[nH]c3ccccc23)o1,7%,-9%,1%,?,-1%,-5%,·,·,·
Cc1ccccc1CN1C(=O)C(C)N=C(c2ccccc2)c2ccccc21 (configuration not stated),-12%,19%[57.1 µM],0%,·,·,2%[57.1 µM],·,·,·
CC1OC(OC2CC(O)C3(CO)C4C(O)CC5(C)C(C6=CC(=O)OC6)CCC5(O)C4CCC3(O)C2)C(O)C(O)C1O (configuration not stated),0%,4%[57.1 µM],?,0.058µM*,·,9%[57.1 µM],0%,?,0.033µM*
Cc1ccc(-n2nc(C)c3c2NC(=O)CSC3c2ccc(O)cc2)cc1Cl (configuration not stated),·,7%,7%,?,·,-12%,·,·,·
CNC(CC(C)C)C(=O)NC1C(=O)NC(CC(N)=O)C(=O)NC2C(=O)NC3C(=O)NC(C(=O)NC(C(=O)O)c4cc(O)cc(O)c4-c4cc3ccc4O)C(O)c3ccc(c(Cl)c3)Oc3cc2cc(c3OC2OC(CO)C(O)C(O)C2OC2C[C@](C)(N)C(O)C(C)O2)Oc2ccc(cc2Cl)C1O (some centres not stated),11%,-8%,7%,9%,1%,5%,·,·,·
CC1=C(N2CC2)C(=O)C(CO)=C(N2CC2)C1=O,16%,24%[11.4 µM],9.2µM*,0.52µM*,·,-2%[57.1 µM],2%,-10%,1.6µM*
CCCCCCCCCCCCCCCC[n+]1ccccc1,14%,16%,?,8.2µM*,·,11%,-14%,-12%,8.2µM*
CCCCCn1c(=O)c(C(=O)Nc2nc3ccccc3[nH]2)c(O)c2ccccc21,7%,21%[57.1 µM],?,2.6µM*,-8%,-12%[57.1 µM],3%,?,6.5µM*
Cc1cc(OCC(=O)N2CCN(CCc3ccccn3)CC2)cc(C)c1Cl,18%,12%,3%,12%,·,1%,·,·,·
CC(=NNC(=S)N1CC2CCC(CC2)C1)c1nccs1,2%,1%[11.4 µM],?,1.5µM*,·,7%[11.4 µM],19µM*,?,2.9µM*
CC(=O)OC(C)(C)/C=C/C(=O)C(C)(O)C1[C@H](O)C[C@@]2(C)C3CC=C4C(CC[C@@H](O)C4(C)C)[C@]3(CO)C(=O)C[C@]12C (some centres not stated),4%,11%[57.1 µM],0.26µM*,0.23µM*,-6%,7%[57.1 µM],3%,?,0.16µM*
COc1cc2c(cc1OC)[C@@H]1C(=O)c3ccc4c(c3O[C@@H]1CO2)C[C@H](C(C)C)O4,-5%,26%,-13%,0.29µM*,11%,0%,0%,-15%,0.23µM*
CC(=O)c1cn(Cc2ccccc2C#N)c2ccccc12,-1%,13%[57.1 µM],?,1µM*,6%,4%,3%,-12%,-34%
CC(=O)OC1C(=O)OCC23CCC4(C)OC4C2OC2CC(OC(=O)C=CC=CC(=O)OCCC1C)C3(C)C21CO1 (configuration not stated),7%,7%[11.4 µM],·,0.016µM*,·,-6%[57.1 µM],3%,·,0.012µM*
Cc1cccc(-n2c(/C=C/c3c[nH]c4ccccc34)nc3ccccc3c2=O)c1,0%,-6%,-4%,-16%,·,-7%,·,·,·
CCC(=NCCc1c[nH]c2ccccc12)c1c(O)n(C)c(=O)n(C)c1=O,4%,7%,?,9.2µM*,10%,5%,2%,-1%,·
CCN(CC)P(=O)(Nc1ccc([N+](=O)[O-])cc1)c1c(C)nn(CCC#N)c1NC(=O)c1ccc(Cl)cc1Cl (configuration not stated),7%,3%[57.1 µM],-8%,?,7%,-9%,·,·,·
CC[C@H]1CN2CCc3cc(OC)c(OC)cc3C2C[C@@H]1C[C@H]1NCCc2cc(OC)c(OC)cc21 (some centres not stated),2%,4%,?,0.12µM*,-36%,-4%,-1%,?,0.52µM*
